Data from PubChem BioAssay (NCATS).
Records with an inconclusive call do not appear. Activity calls are given as the source filed them. Unless noted, calls come from the whole dose curve.

Experiments:
[1] = qHTS for Inhibitors of the Functional Ribonucleoprotein Complex (vRNP) of Lassa (LASV) Arenavirus: Viability assay - alamar blue signal for LASV Primary Screen (AID 1347083; calls by dose curve; tested in HEK293 reporter line; note: nearly all actives have a fitted effect of over 80% in size)
[2] = qHTS for Inhibitors of the Functional Ribonucleoprotein Complex (vRNP) of Lymphocytic Choriomeningitis Arenaviruses (LCMV): Viability assay - alamar blue signal for LCMV Primary Screen (AID 1347085; calls by dose curve; tested in HEK293 reporter line; note: nearly all actives have a fitted effect of over 80% in size)
[3] = molecular target: Nucleoprotein (Lymphocytic choriomeningitis virus (strain Armstrong)) (UniProt P09992); experiment: qHTS for Inhibitors of the Functional Ribonucleoprotein Complex (vRNP) of Lymphocytic Choriomeningitis Arenaviruses (LCMV): LCMV Primary Screen - GLuc reporter signal (AID 1347086); note: nearly all actives have a fitted effect of over 70% in size
Sequence of Nucleoprotein (Lymphocytic choriomeningitis virus (strain Armstrong)) (P09992 whole entry, looked up): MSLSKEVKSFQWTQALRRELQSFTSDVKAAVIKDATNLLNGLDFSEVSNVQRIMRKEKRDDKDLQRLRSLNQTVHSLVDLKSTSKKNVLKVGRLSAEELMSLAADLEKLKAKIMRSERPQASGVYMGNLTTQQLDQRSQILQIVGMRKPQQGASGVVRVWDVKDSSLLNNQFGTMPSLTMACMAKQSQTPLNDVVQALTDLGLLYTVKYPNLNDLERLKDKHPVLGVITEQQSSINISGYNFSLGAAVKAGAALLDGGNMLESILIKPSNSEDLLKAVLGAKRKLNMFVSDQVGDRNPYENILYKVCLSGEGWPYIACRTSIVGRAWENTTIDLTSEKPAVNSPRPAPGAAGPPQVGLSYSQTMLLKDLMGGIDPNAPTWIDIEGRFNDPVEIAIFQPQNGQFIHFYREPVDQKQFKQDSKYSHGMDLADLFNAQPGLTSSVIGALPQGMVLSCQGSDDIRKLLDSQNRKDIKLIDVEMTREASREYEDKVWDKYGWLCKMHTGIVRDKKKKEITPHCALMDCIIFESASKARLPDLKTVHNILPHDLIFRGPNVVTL
Potency is the fitted concentration of half-maximal effect.

SMILES | Potency [1] | Potency [2] | Potency [3]
C#Cc1cccc(Nc2ncnc3cc(OC)c(OCCCCCCC(=O)NO)cc23)c1 | 3.43 µM (active) |  | 
CC(C)[C@H](C(=O)Nc1ccc(C(=O)NO)cc1)c1ccccc1 | 5.44 µM (active) | 6.85 µM (active) | 
CN(c1ncccc1CNc1nc(Nc2ccc3c(c2)CC(=O)N3)ncc1C(F)(F)F)S(C)(=O)=O | 24.3 µM (active) | 34.3 µM (active) | 
CN(C)CCCNC(=O)c1ccc(-c2cc(O)c3ncccc3c2)cc1 | 38.5 µM (active) | 19.3 µM (active) | 
Nc1nc(Nc2ccc(S(N)(=O)=O)cc2)nn1C(=O)c1c(F)cccc1F | 24.3 µM (active) |  | 
Nc1ccc(C(=O)c2cc3c(ccc4ccccc43)[nH]2)cc1 | 17.2 µM (active) |  | 
CC=C1NC(=O)[C@H]2CSSCCC=C[C@H](CC(=O)N[C@H](C(C)C)C(=O)N2)OC(=O)[C@H](C(C)C)NC1=O | 0.0968 µM (active) | 0.0968 µM (active) | 
CN1CCN(c2cc(C(=O)Nc3ccc4c(c3)-c3c(c(C(N)=O)nn3-c3ccc(F)cc3)CC4)c(Cl)cn2)CC1 | 2.73 µM (active) |  | 
OCCn1cc(-c2ccc3c(c2)CCC3=NO)c(-c2ccncc2)n1 | 10.9 µM (active) | 1.72 µM (active) | 7.69 µM (active)
CN[C@@H](C)C(=O)N[C@H]1CCCC[C@H]2CC[C@@H](C(=O)N[C@@H](c3ccccc3)c3cn(CCCCc4ccc(CCCCn5cc([C@@H](NC(=O)[C@@H]6CC[C@@H]7CCCC[C@H](NC(=O)[C@H](C)NC)C(=O)N76)c6ccccc6)nn5)cc4)nn3)N2C1=O | 19.3 µM (active) |  | inactive
COc1cccc2nc(-c3cccs3)nc(NN3C(=O)C=C(C)C3=O)c12 | 2.73 µM (active) | 6.11 µM (active) | 7.69 µM (active)
CCOc1cc(C=C2C(=O)N(c3ccccc3)N=C2C)cc(Cl)c1OCC(=O)OC |  | 7.69 µM (active) | 
CCCS(=O)(=O)Nc1ccc(F)c(C(=O)c2c[nH]c3ncc(-c4ccc(Cl)cc4)cc23)c1F |  |  | inactive
c1ccc2c(-c3cnn4cc(-c5ccc(N6CCNCC6)cc5)cnc34)ccnc2c1 |  |  | inactive
O=C(O)c1ccc(O)c2ncc(N3CCOCC3)cc12 |  | 48.5 µM (active) | 
c1ccc2c(CCNc3ccc(Nc4ccncc4)cc3)c[nH]c2c1 |  | 17.2 µM (active) | 21.7 µM (active)
Cc1nc2cnc3ccc(C#Cc4cccnc4)cc3c2n1-c1ccc(C(C)(C)C#N)cc1 | 0.0432 µM (active) | 0.109 µM (active) | 0.109 µM (active)
CCOc1cc(N2CCC(O)CC2)ccc1Nc1ncc2c(n1)N(C)c1ccccc1C(=O)N2C | 7.69 µM (active) | 6.85 µM (active) | 3.43 µM (active)
Clc1ccc(C(c2ccc(Cl)cc2)n2cc[n+](CC(OCc3ccc(Cl)cc3Cl)c3ccc(Cl)cc3Cl)c2)cc1 (stereo unspecified) |  |  | 15.3 µM (active)
CC(C)[C@H](CO)Nc1nc(Nc2ccc(C(=O)O)c(Cl)c2)c2ncn(C(C)C)c2n1 | 0.217 µM (active) | 3.85 µM (active) | inactive
Cc1cc2c(F)c(Oc3ncnn4cc(OC[C@@H](C)O)c(C)c34)ccc2[nH]1 | 24.3 µM (active) |  | 13.7 µM (active)
O=C(Nc1cc(C(F)(F)F)cc(C(F)(F)F)c1)c1cc(Cl)ccc1O |  | 2.43 µM (active) | 
Nc1ccc([N+](=O)[O-])cc1O |  | inactive | inactive
Cc1cccc(Nc2nc(N[C@@H]3CCCC[C@H]3N)ncc2C(N)=O)c1 | 4.85 µM (active) | inactive | inactive

SMILES | Potency [1] | Potency [2] | Potency [3]
COc1cc2nccc(Oc3ccc(NC(=O)C4(C(=O)Nc5ccc(F)cc5)CC4)cc3)c2cc1OC | 27.3 µM (active) |  | inactive
COc1cc2c(Oc3ccc4[nH]c(C)cc4c3F)ncnc2cc1OCCCN1CCCC1 |  | inactive | inactive
CN(C)C(=O)c1ccc(S(=O)(=O)c2ccc(NC(=O)[C@@](C)(O)C(F)(F)F)c(Cl)c2)cc1 |  | inactive | 
CO[C@@H]1[C@H](N(C)C(=O)c2ccccc2)C[C@H]2O[C@]1(C)n1c3ccccc3c3c4c(c5c6ccccc6n2c5c31)C(=O)NC4 | 3.06 µM (active) |  | inactive
CC(C)(C)c1[nH]cnc1C=c1[nH]c(=O)c(=Cc2ccccc2)[nH]c1=O |  | 0.0079 µM (active) | 0.0314 µM (active)
O=C(NCCCNc1nc(Nc2cccc(NC(=O)N3CCCC3)c2)ncc1I)c1cccs1 | 3.85 µM (active) | 34.3 µM (active) | inactive
COc1cc2c(cc1OC)CN(CCc1ccc(NC(=O)c3cccc4c(=O)c5cccc(OC)c5[nH]c34)cc1)CC2 |  | inactive | inactive
C=C[C@@H]1CN2CCC1C[C@@H]2[C@@H](O)c1ccnc2ccccc12 (stereo partly specified) |  |  | 38.5 µM (active)
Cc1cn2c(-c3cn[nH]c3)cnc2c(Nc2ccc(C(=O)N3CCNCC3)cc2F)n1 | 3.85 µM (active) | 1.93 µM (active) | 2.73 µM (active)
COc1ccc(-c2c(-c3ccc(O)cc3O)n[nH]c2C)cc1 | inactive | inactive | inactive
CN(C)Cc1ccc(-c2nc3cccc4c3n2CCNC4=O)cc1 | 21.7 µM (active) | 6.85 µM (active) | inactive
COc1cc2ncnc(Nc3ccc(F)c(Cl)c3)c2cc1NC(=O)C=CCN1CCCCC1 |  | inactive | inactive
COc1ccccc1[C@H](c1cccc2ccccc12)[C@@](C)(C#N)C(=O)N1CCC(c2cccc(C(F)(F)F)c2)CC1 | 21.7 µM (active) |  | inactive
C[C@@H](Oc1cc(-n2cnc3ccc(CN4CCN(C)CC4)cc32)sc1C(N)=O)c1ccccc1C(F)(F)F |  | inactive | inactive
COc1cc2ncn(-c3cc(OCc4ccccc4C(F)(F)F)c(C(N)=O)s3)c2cc1OC | 1.72 µM (active) | 1.72 µM (active) | 1.72 µM (active)
CCN1CCN(CC(=O)Nc2ccc(-c3cccc4c(=O)cc(N5CCOCC5)oc34)c3sc4ccccc4c23)CC1 | 0.544 µM (active) | 1.22 µM (active) | 1.22 µM (active)
COC(=O)c1ccc2c(C(=Nc3ccc(N(C)C(=O)CN4CCN(C)CC4)cc3)c3ccccc3)c(O)[nH]c2c1 |  | 27.3 µM (active) | inactive
Cc1ccc(N)cc1O |  |  | inactive
CC(O)=C(C#N)C(=O)Nc1ccc(C(F)(F)F)cc1 |  |  | 19.3 µM (active)
NC(=O)c1ccc(-c2nc(-c3ccc4c(c3)OCCO4)c(-c3ccccn3)[nH]2)cc1 | 21.7 µM (active) |  | inactive
O=C(C=Cc1cccc(S(=O)(=O)Nc2ccccc2)c1)NO | 25 µM (active) | 39.5 µM (active) | inactive
COC(=O)Nc1ccc(-c2nc(N3CCOCC3)c3cnn(C4CCN(C(=O)OC)CC4)c3n2)cc1 | inactive | inactive | inactive
CCc1cc(-c2n[nH]c(C)c2-c2ccc3c(c2)OCCO3)c(O)cc1O |  | 6.85 µM (active) | 
CC(C)CC(=O)Nc1n[nH]c2c1CN(C(=O)C1CCN(C)CC1)C2(C)C | inactive | inactive | inactive
